# Bioassay records as filed in PubChem.
# JMJD2A Tudor = blocks the human JMJD2A Tudor domain. O75164. AlphaScreen JMJD2A-Tudor / H3K4me3 peptide binding. Potency, µM (top dose mostly 114 µM), for the others: at the top dose activity change, negative = inhibition, most hits filed as inhibitors. 390,000 tested, 4.4% active. AID 504339; also: potency is read from the fitted curve at half-maximal effect; % is scaled to controls: 0 for no effect and ±100 for the full control effect; nearly all actives have a fitted effect of over 50% in size
# HP1b binding inh = blocks HP1-beta chromodomain binding to methylated histone tails; 390,000 tested, 0.56% active; AlphaScreen HP1-beta / biotin-H3K9me3 peptide binding; Potency, µM (highest dose often 114 µM), inactives show at the top dose activity change, negative = inhibition, usual class: inhibitors; also: potency is read from the fitted curve at half-maximal effect; nearly all actives have a fitted effect of over 70% in size
#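 HP1-beta protein (50 nM final) preincubated 30 min at room temperature with biotinylated H3(1-18)K9me3 peptide (50 nM) in PBS pH 7.4, 0.01% Tween-20, then compound added for 30 min. AlphaScreen streptavidin donor/nickel chelate acceptor beads (10 ug/mL final), 30 min dark, luminescence read.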
# GCN5L2 inh = inhibitors of human GCN5L2 histone acetyltransferase | Q92830 | AID 504327 | 390,000 tested, 0.21% active | Potency, µM (top dose mostly 58.9 µM), for the others: at the top dose activity change, negative = inhibition, actives largely listed as inhibitors | GCN5L2 HAT assay, ThioGlo1 CoA-SH fluorescence; also: potency is read from the fitted curve at half-maximal effect; % is scaled to controls: 0 for no effect and ±100 for the full control effect
#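 GCN5L2 (20 nM) in 50mM HEPES pH 7.5, 0.1mM EDTA, 0.01% Tween-20 preincubated 15 min with compounds at room temperature. Reaction started with H3(1-25) 75uM, acetyl-CoA 70uM, ThioGlo1 50uM; CoA-thiol fluorescence (Ex340/Em540) read at 0 and 20 min.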
# PI5P4K alpha inh = blocks human PI5P4K alpha kinase activity; 330,000 tested, 1.2% active; max response, %; P48426; AID 652105; PI5P4Kalpha enzyme, ADP-Glo luminescence, 60 min; hits give low values; active = max response of -50% or lower; inconclusive = between -30% and -50%; inactive = -30% or higher; also: value at the top dose of about 77 µM; % is scaled to controls: 0 for no effect and ±100 for the full control effect
#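 ADP-Glo luminescence end-point read after a 60 min room-temperature kinase reaction of PI5P4Kalpha plus substrate, initiated with ATP at 5 microM final. Buffer: 0.038 M HEPES pH 7.4, EGTA, 0.1% CHAPS, 5% DMSO.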
# BAZ2B inh = blocks human BAZ2B; Q9UIF8; AlphaScreen BAZ2B-H3K14Ac peptide displacement; Potency, µM (series often up to 114 µM), without a hit: top-dose activity change, negative = inhibition, actives largely listed as inhibitors; 360,000 tested, 4.4% active; AID 504333; also: potency is read from the fitted curve at half-maximal effect; % is scaled to controls: 0 for no effect and ±100 for the full control effect; nearly all actives have a fitted effect of over 60% in size
#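 AlphaScreen displacement of biotin-H3(5-23)K14Ac peptide (50 nM final) from BAZ2B (50 nM final) in PBS pH 7.4, 0.01% Tween-20; complex preformed 30 min RT, then compounds (top 110 uM) 30 min RT, beads 20 min dark.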
# PLK1 PBD inh = inhibitors of human PLK1 polo-box domain binding. Plk1 PBD binding of FITC phosphopeptide, fluorescence polarization. Potency, µM, for the others: max response, negative = inhibition, hits mostly inhibitors. 360,000 tested, 2.8% active. AID 720504; also: potency is read from the fitted curve at half-maximal effect; series mostly up to about 57 µM; % is scaled to controls: 0 for no effect and ±100 for the full control effect; nearly all actives have a fitted effect of over 65% in size
# Active calls of the source: *; ? = inconclusive; . = no result given; [ ] = dose if it differs, or a comment. Only some compounds are listed: those with a hit (about 7% of all), similar ones and a draw of the others. Unless noted, calls follow the shape of the dose curve; as a rule, active = well fitted curve in the direction sought with a large enough effect; inconclusive = small, poorly fitted or top-dose-only effect, or another doubt; inactive = no such curve, though single readings can be large; an effect the other way counts as inactive or inconclusive.
SMILES,JMJD2A Tudor,HP1b binding inh,GCN5L2 inh,PI5P4K alpha inh,BAZ2B inh,PLK1 PBD inh
COc1cc(OC)c2c(C)cc(=O)oc2c1C(CCN1CCCC(C)C1)c1ccc(N(C)C)cc1 (centres undefined),28.2µM*,?,.,.,.,.
CCN(CC)S(=O)(=O)c1ccc2c(c1)nc(SCC(=O)NCC1CCCO1)n2CC (centres undefined),-14.2%,9.7%,1.9%,-4.5,8.1%,-5.2%
Cc1nn(-c2ccccc2)c2c1C(c1ccc([N+](=O)[O-])cc1)C(C#N)=C(N)O2 (centres undefined),-33.1%,-0.5%,-4.7%,-3.2,?,?
CN1CCS/C1=C/C=C1\SC(=S)N(CC(=O)O)C1=O,?,-4.0%,0.0%,-2.1,50.1µM*,119.9%
COc1ccc(S(=O)(=O)Nc2cccc3ccccc23)cc1,-23.3%,21.6%,.,.,.,.
O=C(COC(=O)c1cccc([N+](=O)[O-])c1)NCC1CCCO1 (centres undefined),-15.5%,-0.9%,-2.5%,-10.9,-33.4%,26.7µM*
CCN(C(=O)c1cnc(N2CCOCC2)c2ccccc12)c1cc(C)ccc1C,-7.7%,25.0%[57 µM],1.7%,.,0.9%,.
CC1(C(=O)NS(=O)(=O)Cc2cccc(Cl)c2)CCN1C(=O)Cc1ccc(-c2ccccc2)cc1 (centres undefined),.,.,.,9.7,.,67µM*
O=C(CN1CCN(Cc2ccccc2Cl)CC1)N/N=C/C=C\c1ccccc1[N+](=O)[O-],?,-11.9%,19.2%,-3.8,-38.7%,-0.9%
C=C(C)C(=O)Nc1cccc(C2=NOC3(C2)C[C@@H](C(N)=O)N(C(=O)c2ccc(OC)cc2)C3)c1 (some centres undefined),2.82µM*,3.16µM*,4.1%,?,1.78µM*,9.47µM*
CCCc1cnc2c(c1SCc1cccc(C)c1)c(=O)n(C)c(=O)n2C,2.9%,43.5%,-3.9%,.,24.5%,.
O=C(Nc1cccc(S(=O)(=O)N2CCCCC2)c1)c1ccc2ncsc2c1,28.2µM*,7.1%,1.1%,-4.6,56.2µM*,-2.0%
CSc1ccccc1OCc1cc(C(=O)N2CCN(c3ccccc3)CC2C)no1 (centres undefined),-16.9%,20.1%,-29.8%,13.2,-20.3%,0.5%
COc1ccc(/C=C(\C#N)C(=O)N2COCC2(C)C)cc1,-7.0%,36.6%,-18.6%,6.9,1.5%,-8.7%
CCCCC(=O)OCc1cc(=O)n2nc(C3CC3)sc2n1,-30.7%,9.9%,-1.1%,.,-18.3%,.
COc1ccc(OC)c(S(=O)(=O)ON2C(=O)c3ccccc3C2=O)c1,89.1µM*,?,-12.6%,-11.6,9.0%[0.457 µM],11.9µM*
COc1ccc(C)cc1Nc1nc(C)nc2sc(C)cc12,?,14.3%,-0.7%,-3.4,-13.1%,29.9µM*
O=c1[nH]cc(N2CCCCCC2)c(=O)[nH]1,-1.3%,50.2%,0.1%,4.7,0.7%,-11.3%
Cc1ccc(C(=O)Nc2ccc3oc(-c4ccccc4C)nc3c2)cc1,-3.3%,51.5%,-7.3%,.,-11.6%,.
Clc1ccc(OCCNCCc2ccccc2)cc1,1.1%,47.1%,-14.7%,7.8,-5.0%,3.8%
C#CCOCCOCCOCCNc1nc(N2CCN(C(=O)[C@H]([C@@H](C)CC)n3cc([C@@H](N)CC(C)C)nn3)CC2)nc(N2CCN(C(=O)[C@H](CCCCN)n3cc([C@@H](N)CO)nn3)CC2)n1,79.4µM*,30.1%,-4.3%,43.5,79.4µM*,-4.6%
CCN(Cc1ccccc1)C(=O)/C=C/c1ccccc1[N+](=O)[O-],-21.3%,39.7%,-1.4%,-4.5,89.1µM*,-9.1%
COCc1nnc(NC(=O)c2cc(Cl)ccc2OC)s1,-9.8%,13.5%,-4.0%,.,18.7%,29.9µM*
CC(C)(C)c1ccc(C(=O)NC(=S)NNC(=O)COc2ccccc2)cc1,?,-18.3%,-9.6%,?,?,?
O=C(Cc1cccs1)NC1CC(=O)N(c2ccc(Cl)cc2)C1 (centres undefined),-25.6%,22.7%,0.2%,.,-8.0%,.
SMILES,JMJD2A Tudor,HP1b binding inh,GCN5L2 inh,PI5P4K alpha inh,BAZ2B inh,PLK1 PBD inh
CN(CC(=O)Nc1ccc2c(c1)OCCO2)S(=O)(=O)c1ccc(F)cc1,-8.1%,22.3%,1.7%,10.4,2.6%,-3.0%
Cc1cc(C(F)F)nn1CC(=O)NC1C(=O)N2C(C(=O)O)=C(CSc3nnnn3C)CSC12 (centres undefined),-2.1%,21.6%,-2.2%,3.5,56.2µM*,-19.1%
O=C(C1CCN(c2ncnc3c2nc2n3CCCCC2)CC1)N1CCN(c2ccc(Cl)cc2)CC1,-22.1%,-19.0%,-9.0%,.,-1.0%,.
CC1CC(C)CN(c2ccc(NS(=O)(=O)c3ccccc3)cc2C(=O)O)C1 (centres undefined),0.3%,49.8%,-3.7%,-2.1,-4.2%,-1.5%
COc1ccc(NC(=O)CCN2C(=O)[C@@H]3[C@H](C2=O)[C@H]2C=C[C@@H]3C2)cc1,-9.6%[11.4 µM],14.5%,0.1%,-12.5,4.6%,26.7µM*
CCOc1cc(/C=C2/SC(=S)NC2=O)ccc1OC(=O)c1ccco1,?,?,-27.9%,-86.3*,39.8µM*,21.2µM*
O=C(O)C(Oc1ccc2cc(-c3ccc(Cl)cc3)c(=O)oc2c1)c1ccccc1 (centres undefined),26.9%,63.4%,-2.1%,-0.8,4.5%,42.3µM*
CC(Oc1ccccc1F)c1ccnc2nc(/N=C/N(C)C)nn12 (centres undefined),-18.0%[57.1 µM],-9.7%,-2.7%,-3.4,-9.4%,?
CCOc1ccc(S(=O)(=O)N2CCCCC2)c2ccccc12,?,32.5%,-6.0%,?,5.5%,3.36µM*
CC1=NC(=O)C(N=Nc2ccccc2)N1c1ccccc1 (centres undefined),11.2µM*,-31.6%,0.2%,2.1,8.91µM*,-4.0%
O=C(CSc1n[nH]c(-c2ccccn2)n1)Nc1ccccc1F,2.51µM*,28.8%,-0.2%,4.5,4.47µM*,-8.5%
COCC(=O)N[C@@H]1c2ccccc2CC[C@@H]1OCc1ccccc1,-4.8%,41.6%,2.0%,7.6,.,-8.3%
C=CCN(C(=O)Cc1cccs1)c1nc(-c2ccc(S(C)(=O)=O)cc2)cs1,-30.1%,-4.3%,-14.0%,-62.7*,-17.2%,-1.8%
CCOC(=O)C(C(=O)OCC)C(C)(C)/C(C)=N\Nc1ccc([N+](=O)[O-])cc1[N+](=O)[O-],31.6µM*,35.5µM*,-4.7%,5.3,10µM*,2.0%
Oc1ccc(Cn2ccnc2)c2cccnc12,2µM*,19.9%,?,0.4,0.708µM*,3.9%
Cc1ccc(OCCCCn2cnc3ccccc32)c(C)c1,1.58µM*,?,-10.3%,8.7,25.1µM*,1.6%
COc1ccc(Cn2nnnc2CN(Cc2cc3cc(C)ccc3[nH]c2=O)C2CCCC2)cc1,-23.8%,8.6%,-12.4%,.,7.9%,-4.7%
O=C1CC(N2CCN(c3ccc(O)cc3)CC2)C(=O)N1Cc1cccs1 (centres undefined),56.2µM*,?,-1.1%,-6.5,-8.6%,-3.8%
Cc1ccc(S(=O)(=O)N2CCCc3cc(NC(=O)c4ccc(F)c(F)c4)ccc32)cc1,-23.2%,-5.6%,-18.8%,.,-18.0%,.
CCOC(=O)c1c(C)oc2ccc(OCc3cc(C(=O)OC)oc3C)cc12,-10.3%[11.4 µM],24.1%,-8.3%,-1.4,20.5%,26.7µM*
